Shown are actives, neighbours in structure and some others; about 2.8% of the full set was active somewhere.
PI5P4K alpha inh: inhibitors of human PI5P4K alpha. P48426. PI5P4Kalpha enzyme, ADP-Glo luminescence, 60 min; stronger effect = lower value. max response, %. 330,000 compounds, 1.2% hits. AID 652105; active means max response of -50% or lower; inconclusive means between -30% and -50%; inactive means -30% or higher; further: value at the top dose of about 77 µM; on the % scale 0 is the no-effect control and ±100 the full control effect
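Controls without substrate or without enzyme flank wells where PI5P4Kalpha converts substrate using 5 microM ATP (final). Incubation lasts 60 minutes at room temperature; ADP formed is read by ADP-Glo luminescence.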
Pol iota inh: blocks human DNA polymerase iota activity; Pol iota fluorescent replication assay, 10 min; Potency, µM (series often up to 115 µM), without a hit: top-dose activity, negative = inhibition, hits mostly inhibitors; 390,000 compounds, 1% hits; AID 588590; further: potency means the concentration at half of the fitted maximal effect
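Fluorescent replication assay read twice, at 0 min and 10 min after adding 50 nM (final) substrate. Enzyme (10 nM) and compounds were first incubated 15 min at room temperature; enzyme-free buffer wells were negative controls.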
POLH inh: DNA polymerase eta (human) inhibition; recombinant Pol eta, fluorescent DNA replication assay; Potency, µM (titrated, usually from 114 µM), inactives show top-dose activity change, negative = inhibition, most hits filed as inhibitors; 390,000 compounds, 1.2% hits; further: potency means the concentration at half of the fitted maximal effect; on the % scale 0 is the no-effect control and ±100 the full control effect
Target sequence (Q9Y253 whole entry, looked up): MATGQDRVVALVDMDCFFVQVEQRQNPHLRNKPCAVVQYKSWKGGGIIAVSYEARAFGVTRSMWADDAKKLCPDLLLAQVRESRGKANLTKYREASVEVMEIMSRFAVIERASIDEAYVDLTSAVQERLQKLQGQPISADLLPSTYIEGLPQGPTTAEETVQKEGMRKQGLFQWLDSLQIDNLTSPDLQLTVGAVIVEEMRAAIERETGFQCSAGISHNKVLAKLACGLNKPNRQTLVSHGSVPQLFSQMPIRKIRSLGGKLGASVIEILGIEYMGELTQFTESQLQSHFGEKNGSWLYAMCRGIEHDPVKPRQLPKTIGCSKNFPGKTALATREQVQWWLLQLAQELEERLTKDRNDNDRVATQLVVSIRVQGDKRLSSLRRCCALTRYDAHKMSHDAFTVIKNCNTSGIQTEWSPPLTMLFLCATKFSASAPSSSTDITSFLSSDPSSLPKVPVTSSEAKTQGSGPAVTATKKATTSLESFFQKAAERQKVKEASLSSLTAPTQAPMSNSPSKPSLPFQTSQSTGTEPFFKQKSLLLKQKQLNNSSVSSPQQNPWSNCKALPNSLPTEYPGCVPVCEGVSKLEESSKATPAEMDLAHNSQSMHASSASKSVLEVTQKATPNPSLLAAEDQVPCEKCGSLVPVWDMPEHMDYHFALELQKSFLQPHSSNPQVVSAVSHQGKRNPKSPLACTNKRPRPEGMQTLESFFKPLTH
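Pol eta (10 nM) was preincubated with compounds for 15 min at room temperature, after which fluorescent replication substrate (50 nM final) was added to start the reaction. Fluorescence was read kinetically at 0 and 10 min.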
PI4K2A block: inhibitors of human PI4K2A. purified PI4K2A, ADP-Glo luminescence, 1 h; stronger effect = lower value. AID 1346378. 420,000 compounds, 0.13% hits. Q9BTU6. activity change, negative = inhibition, % at 76.9 µM; in the data active means activity change below about -50%; inconclusive means mostly about -30% to -49%;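 further: -100% = wells without enzyme as full effect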
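ADP-Glo luminescence measured ADP generated by PI4K2A enzyme (4 ug/mL before mixing) with 1.2 mM PI substrate (pre-mix) and 300 microM ATP (pre-mix). Tris pH7.5 buffer with MgCl2, Triton X-100; 1 h reaction at ambient temperature.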
Pol kappa inh: inhibitors of human DNA polymerase kappa; Q9UBT6; purified Pol kappa, fluorescent DNA synthesis assay, 10 min; Potency, µM (doses to about 107 µM), without a hit: at the top dose activity, negative = inhibition, actives largely listed as inhibitors; 400,000 compounds, 0.53% hits; further: potency means the concentration at half of the fitted maximal effect; on the % scale 0 is the no-effect control and ±100 the full control effect
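Inhibition of 10 nM Pol kappa is measured by a fluorescent read-out at 0 and 10 min following addition of 50 nM substrate (final), with a 15-min room-temperature compound preincubation.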
Pol beta inh: inhibitors of human DNA polymerase beta; Pol beta primer extension/strand displacement, fluorescence kinetic; Potency, µM (top dose mostly 114 µM), inactives show at the highest dose activity change, negative = inhibition, usual class: inhibitors; 340,000 compounds, 1.3% hits; further: potency means the concentration at half of the fitted maximal effect; on the % scale 0 is the no-effect control and ±100 the full control effect
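Enzyme-only controls used 10 nM Pol beta; buffer lacking enzyme served as negative control. Compound preincubated 15 min, then 50 nM substrate added; 0 and 10 min reads at room temperature.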
Active calls of the source: *; ? = inconclusive; · = not tested or not shown; ! = not confirmed by another sample; [ ] = another dose, or the depositor's remark. Unless noted, the call rests on the fitted dose curve; in most records, active means well fitted inhibition curve with a large enough effect; inconclusive means small, poorly fitted or top-dose-only effect, or another doubt; inactive means no such curve, though single readings can be large or run the other way.

SMILES	PI5P4K alpha inh	Pol iota inh	POLH inh	PI4K2A block	Pol kappa inh	Pol beta inh
NC(N)=NCCC[C@H](N)C(=O)N1CCC[C@H]1C(=O)N1CCC[C@H]1C(=O)NCC(=O)N[C@@H](Cc1ccccc1)C(=O)N[C@@H](CO)C(=O)N1CCC[C@H]1C(=O)N[C@@H](Cc1ccccc1)C(=O)O	·	·	·	·	16%[60.1 µM]	·
CCOc1ccc(-n2c(COc3ccccc3)nnc2SCC(=O)Nc2ccc(OCc3ccccc3)cc2)cc1	·	·	·	2	·	·
COc1ccc(-c2nc(CSc3nncn4c3cc3occc34)c(C)o2)cc1	·	?	-14%	-18	?	3.5µM*
COc1ccc(N2CSC3=C(C#N)C(c4cc(OC)ccc4OC)CC(=O)N3C2)c(OC)c1 (stereo not drawn)	-85*	?	-15%	-27	-28%	10%
N#Cc1c(NCCN)nc(-c2ccco2)c2c1CCCC2	-2	-4%	-14%	1	-9%	56µM*
CC1CCCC(C)N1C(=O)COC(=O)/C=C/c1ccc(Br)o1 (stereo not drawn)	?	22µM*	22µM*	-3	?	·
Cc1ccc(S(=O)(=O)Nc2ccc(-n3cnnn3)cc2)cc1	-3	?	-17%	-7	-8%	3%
c1ccc(-c2nnc3n2N=C(c2ccc4ccccc4c2)CS3)nc1	·	·	·	1	·	·
Cc1cn2c(=O)cc(COC(=O)c3ccc(NC(=O)COc4ccc(C)c(C)c4)cc3)nc2s1	·	21%	-7%	-3	-6%[60.1 µM]	17%
Cc1ccc(-c2cn(-c3cccc(Cl)c3)c(S(=O)(=O)CC(=O)Nc3cccc(C)c3)n2)cc1	·	71µM*	-2%	-4	-5%	13%
O=C(N/N=C/c1c[nH]c2ccccc12)c1ccncc1	?	114%	-19%	-6	-7%	-11%
CSCC[C@H](NC(=O)[C@@H](NC(=O)[C@H](CCC(=O)O)NC(=O)[C@H](CCSC)NC(=O)[C@H](CC(N)=O)NC(=O)[C@H](CCC(=O)O)NC(=O)[C@H](CC(N)=O)NC(=O)[C@H](CO)NC(=O)[C@H](C)N)[C@@H](C)O)C(=O)O	·	·	·	·	9%[60.1 µM]	·
CCOc1ccc(NC(=O)C(C)Sc2nc3ncccc3o2)cc1 (stereo not drawn)	·	18%	-15%	2	-1%	23%
Cn1c(=O)c2[nH]c(NCCCN3CCOCC3)nc2n(C)c1=O	0	5%	2%	-3	-4%	89µM*
CSCCC(NC(=O)c1ccccc1)C(=O)OCC(=O)NCc1ccco1 (stereo not drawn)	-3	71µM*	?	-3	-21%	·
O=C(O)c1ccccc1NS(=O)(=O)c1ccc(NN=Cc2ccc(F)cc2)c([N+](=O)[O-])c1	-58*	-18%	35µM*	-11	-19%	·
Cc1ccc2c(c1)CCC2=O	·	?	·	·	-56%	·
Cn1c(=O)cc(SCC(=O)N2CCN(c3ccccc3F)CC2)c2cc(Cl)ccc21	·	23%	-12%	2	-5%	18%
CN(C)/C=C1\C(=O)N(c2ccc([N+](=O)[O-])cc2)N=C1c1ccccc1	7	4%	-11%	-51*	-20%	0%
COc1ccc(NC(=O)c2cc3cccc(OC)c3oc2=Nc2ccc(C(=O)O)cc2)cc1OC	0	-8%	14µM*	-1	-37%	?
CCc1ccc(NC(=O)CS(=O)CC(=O)Nc2ccc(-n3cnnn3)c(C)c2)cc1 (stereo not drawn)	0	14%	-2%	-1	-13%	25µM*
CCc1c(C)nc2nncn2c1Nc1cccc(C)c1	·	17%	·	6	-12%	-13%
CN(C)c1ccc(C=c2c3ccccc3n3c2cc(-c2ccccc2)[n+]3C)cc1	-51*	?	?	?	-25%	·
NNC(=O)c1cc2c(ccc3ccccc32)o1	-18	57%	13%	1	-6%	11%
c1ccc2nccnc2c1	·	-20%	·	·	-2%	·
SMILES	PI5P4K alpha inh	Pol iota inh	POLH inh	PI4K2A block	Pol kappa inh	Pol beta inh
O=C(/C=C/c1ccco1)NC(=S)Nc1ccccn1	-10	-6%	4%	-7	-24%	40µM*
O=C(O)[C@H]1Cc2ccccc2CN1S(=O)(=O)c1ccc(F)cc1	-3	3%	-6%	1	-7%	-2%
CCOc1cc(C(=O)Nc2ccc3oc(-c4ccc(CC)cc4)nc3c2)cc(OCC)c1OCC	·	3%	-8%	-9	-16%	-1%
O=C1C(=Cc2cn(-c3ccccc3)nc2-c2ccc(OCc3ccc(Cl)cc3)cc2)SC(=S)N1CCS(=O)(=O)O	?	·	·	-15	·	·
O=C1c2ccccc2-c2onc3c(NCCO)cc(NC4CCCCC4)c1c23	·	-13%	-15%	?	-32%	1%
Cc1cccc(NC(=O)CN2C(=O)S/C(=C\c3ccc(-c4cccc(C(=O)O)c4C)o3)C2=O)c1	-3	?	35µM*	4	-17%	7%
CNC[C@H](O)c1ccc(O)c(O)c1	-1	?	0%[57.1 µM]	1	7.1µM*!	-7%[57.1 µM]
CCCCNC(=O)N1CCN(c2ccnc3cc(Cl)ccc23)CC1	1	28µM*	?	2	-3%	2%
COc1ccc2c(c1)c(C(=O)CN(C)C)c(C)n2C	·	6%	·	·	-28%	·
CC(=O)c1cccc(S(=O)(=O)NCCc2csc3nc(-c4ccc(F)cc4)nn23)c1	·	-21%	?	-1	-15%[60.1 µM]	?
O=C1NC(=S)SC1=Cc1ccccc1Br	-72*	?	?	-2	-10%	·
COc1ccccc1OCC(=O)Nc1nnc(-c2ccco2)s1	-21	?	?	4	-7%	35µM*
Cc1cc(/C=N/n2c(COc3ccccc3)nc3ccccc3c2=O)c(O)c([N+](=O)[O-])c1	-51*	-13%	?	-4	-16%	-5%
Cc1cc2nc(-c3ccc(SCC(=O)Nc4ccc5c(c4)OCCO5)nc3)[nH]c2cc1C	·	?	-18%	-2	-23%	?
Cc1ccc(NC(=O)Cn2sc3nc(C)cc(C)c3c2=O)c(Cl)c1	-72*	-15%	15%	-1	-8%	0%
COc1c(O)cc2c(c1O)C1OC(CO)C(O)C(O)C1OC2=O (stereo not drawn)	5	18%	-16%	-2	-1%	·
CCOc1ccccc1NC(=O)CCc1c(C)nc2cc(-c3ccccc3)nn2c1C	·	42%	-15%	1	-12%	8%
Cc1ccc(NC(=O)CN2CCN(C(=O)c3ccco3)CC2)cc1	0	25%	-7%	-2	4%	-4%
COc1cc(/C=N/Nc2ccccc2)ccc1O	-6	?	-11%	-1	-9%	-16%
COc1ccc(Cn2c(=O)[nH]c3cc(C(=O)N4CCN(c5ccc(C(C)=O)cc5)CC4)ccc3c2=O)cc1	-18	143%	5%	0	-17%	-17%
CC1=C(C(=O)N2CCOCC2)CC(CC(=O)NC2CCCC2)C(=O)N1Cc1ccccc1 (stereo not drawn)	-1	·	-19%	6	·	·
